Laboratory results published in ChEMBL document CHEMBL3988442, “University of Dundee, Small-Polar-MMV Screening Library” (2021).
For some assays here: Measured potencies and affinities stand elsewhere.

What was measured:
Parameters in all cases: scale not given: direction of the effect not stated beside the values
[1] = target: Protein translocase subunit SecA (Escherichia coli (strain K12)) (UniProt P10408); assay: Assay to Identify E. coli SecA ATPase Inhibitors; type: functional; conditions: 30 µM
[2] = target: T1, Ubiquitin-activating enzyme e1, putative (Leishmania donovani (strain BPK282A1)) (UniProt E9BSI1); assay: Leishmania donovani Ubiquitin Activating Enzyme (LdE1); type: functional; conditions: 30 µM
T1 sequence (whole entry): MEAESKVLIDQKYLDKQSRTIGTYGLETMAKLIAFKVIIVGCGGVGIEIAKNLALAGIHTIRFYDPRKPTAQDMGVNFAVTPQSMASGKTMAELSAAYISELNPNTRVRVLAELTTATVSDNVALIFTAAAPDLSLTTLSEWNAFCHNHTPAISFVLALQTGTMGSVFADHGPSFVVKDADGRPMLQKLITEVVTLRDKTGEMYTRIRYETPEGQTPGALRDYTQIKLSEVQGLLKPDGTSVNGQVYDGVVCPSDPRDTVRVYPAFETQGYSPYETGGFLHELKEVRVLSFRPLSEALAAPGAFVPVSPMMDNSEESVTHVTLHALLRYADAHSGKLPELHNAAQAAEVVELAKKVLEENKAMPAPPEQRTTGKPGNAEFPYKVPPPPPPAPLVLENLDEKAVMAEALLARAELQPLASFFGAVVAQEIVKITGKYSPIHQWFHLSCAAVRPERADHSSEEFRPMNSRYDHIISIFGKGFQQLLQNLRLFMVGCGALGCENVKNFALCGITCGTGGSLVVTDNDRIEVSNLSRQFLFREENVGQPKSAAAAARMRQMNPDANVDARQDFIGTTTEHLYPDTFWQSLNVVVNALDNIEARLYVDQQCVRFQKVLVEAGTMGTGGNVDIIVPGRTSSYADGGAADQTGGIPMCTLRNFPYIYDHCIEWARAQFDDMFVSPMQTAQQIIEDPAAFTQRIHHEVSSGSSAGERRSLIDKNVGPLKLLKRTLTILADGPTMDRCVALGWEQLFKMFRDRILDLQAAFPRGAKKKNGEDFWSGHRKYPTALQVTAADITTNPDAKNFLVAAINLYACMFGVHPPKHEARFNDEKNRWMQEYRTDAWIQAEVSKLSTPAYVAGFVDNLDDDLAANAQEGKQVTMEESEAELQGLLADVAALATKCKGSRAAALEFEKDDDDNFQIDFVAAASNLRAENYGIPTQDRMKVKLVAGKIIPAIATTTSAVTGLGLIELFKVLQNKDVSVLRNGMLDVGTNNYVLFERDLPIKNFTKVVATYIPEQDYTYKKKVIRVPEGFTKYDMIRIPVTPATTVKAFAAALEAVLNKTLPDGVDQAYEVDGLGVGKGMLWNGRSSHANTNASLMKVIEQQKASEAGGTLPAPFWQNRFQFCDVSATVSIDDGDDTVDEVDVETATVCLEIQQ

[3] = target: AMP-activated protein kinase, AMPK (Homo sapiens) (UniProt P54646+O43741+P54619+Q9UGJ0+Q9Y478+Q13131+Q9UGI9); assay: AMP-dependent Kinase enzyme assay. An in vitro enzyme assay that detects ADP turnover that is directly proportional to AMPK activity. This uses naive AMPK that is activated during the assay with MK-8722; type: functional; conditions: 30 µM
[4] = target: Sialic acid-binding Ig-like lectin 9 (Homo sapiens) (UniProt Q9Y336); assay: Hs-Siglec9 ALPHAscreen SOP 20170721; conditions: 10 µM
Trypanosoma cruzi = assay: Trypanosoma cruzi phosphomannomutase and mannose-1-phosphate guanylyltransferase assay; type: functional; conditions: 10 µM
[5] = target: T2, Arginase-2, mitochondrial (Homo sapiens) (UniProt P78540); assay: in vitro enzyme assay to detect the production of urea directly proportional to the activity of Arginase II; type: functional; conditions: 33.3 µM; note: in the data most compounds retested in dose-response had high values
T2 sequence (whole entry): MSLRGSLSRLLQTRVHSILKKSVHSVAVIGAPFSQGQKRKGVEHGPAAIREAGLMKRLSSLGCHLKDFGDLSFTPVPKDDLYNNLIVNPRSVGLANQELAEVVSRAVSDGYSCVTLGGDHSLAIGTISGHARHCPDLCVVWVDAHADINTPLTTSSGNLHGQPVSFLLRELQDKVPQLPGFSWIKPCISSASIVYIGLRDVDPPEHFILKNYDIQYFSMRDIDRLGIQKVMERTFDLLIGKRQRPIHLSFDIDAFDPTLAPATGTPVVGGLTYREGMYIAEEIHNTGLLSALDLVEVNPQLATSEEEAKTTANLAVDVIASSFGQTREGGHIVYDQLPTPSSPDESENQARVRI

[6] = target: T3, Proteasome subunit beta (Trypanosoma cruzi) (UniProt O96673); assay: Trypanosoma cruzi proteasome chymotrypsin-like activity (TcProtChymo) assay.; note: in the data most compounds retested in dose-response had high values; type: functional; conditions: 9.37 µM
T3 sequence (whole entry): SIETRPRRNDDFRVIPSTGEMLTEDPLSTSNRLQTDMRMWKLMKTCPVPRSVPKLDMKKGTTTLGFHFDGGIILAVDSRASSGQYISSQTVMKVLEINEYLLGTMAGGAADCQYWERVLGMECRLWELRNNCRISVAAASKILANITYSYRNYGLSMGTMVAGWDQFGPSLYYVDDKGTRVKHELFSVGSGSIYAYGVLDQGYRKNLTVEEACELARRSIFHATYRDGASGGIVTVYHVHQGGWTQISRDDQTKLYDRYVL

Homo sapiens = species: Homo sapiens; assay: To identify inhibition of the IFN signalling (Jak-Stat) pathway via expression of an eGFP reporter gene under the control of an IFN-stimulated response element (ISRE) containing MxA promoter.; type: functional; conditions: 30 µM
[7] = target: T4, Tyrosyl-tRNA synthetase, putative (Trypanosoma cruzi (strain CL Brener)) (UniProt Q4DSP6); assay: Trypanosoma cruzi tyrosyl tRNA synthetase (TcYRS) _High Tyrosine SOP; type: functional; conditions: 30 µM; note: in the data most compounds retested in dose-response had high values
T4 sequence (whole entry): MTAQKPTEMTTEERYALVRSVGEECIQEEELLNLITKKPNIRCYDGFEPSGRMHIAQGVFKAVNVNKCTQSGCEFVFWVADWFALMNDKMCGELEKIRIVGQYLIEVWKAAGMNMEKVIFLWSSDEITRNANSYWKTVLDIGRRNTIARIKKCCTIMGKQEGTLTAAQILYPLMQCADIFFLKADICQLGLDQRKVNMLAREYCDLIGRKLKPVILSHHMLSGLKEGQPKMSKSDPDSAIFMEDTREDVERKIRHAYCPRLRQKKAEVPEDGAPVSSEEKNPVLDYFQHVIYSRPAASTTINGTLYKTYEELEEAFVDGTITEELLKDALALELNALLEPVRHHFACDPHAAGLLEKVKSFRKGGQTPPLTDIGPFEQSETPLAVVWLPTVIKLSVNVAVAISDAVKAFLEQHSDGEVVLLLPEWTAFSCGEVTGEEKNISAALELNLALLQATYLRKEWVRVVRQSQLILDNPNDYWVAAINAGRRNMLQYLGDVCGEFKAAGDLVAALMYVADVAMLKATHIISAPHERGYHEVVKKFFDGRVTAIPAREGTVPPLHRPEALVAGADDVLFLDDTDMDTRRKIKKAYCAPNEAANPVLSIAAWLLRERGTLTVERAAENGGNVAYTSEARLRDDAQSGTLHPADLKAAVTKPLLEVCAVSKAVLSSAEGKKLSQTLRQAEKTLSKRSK

[8] = target: T4, Tyrosyl-tRNA synthetase, putative (Trypanosoma cruzi (strain CL Brener)); assay: Trypanosoma cruzi tyrosyl tRNA synthetase (TcYRS) SOP; type: functional; conditions: 30 µM
[9] = target: Chromo domain-containing protein 1 (Saccharomyces cerevisiae (strain ATCC 204508 / S288c) (Baker's yeast)) (UniProt P32657); assay: ScCHD-1 Enzyme Inhibition Assay; type: functional; conditions: 30 µM; note: in the data most compounds retested in dose-response had high values
Chain of Chromo domain-containing protein 1 (Saccharomyces cerevisiae (strain ATCC 204508 / S288c) (Baker's yeast)) (P32657 whole entry, the tested form may be a part): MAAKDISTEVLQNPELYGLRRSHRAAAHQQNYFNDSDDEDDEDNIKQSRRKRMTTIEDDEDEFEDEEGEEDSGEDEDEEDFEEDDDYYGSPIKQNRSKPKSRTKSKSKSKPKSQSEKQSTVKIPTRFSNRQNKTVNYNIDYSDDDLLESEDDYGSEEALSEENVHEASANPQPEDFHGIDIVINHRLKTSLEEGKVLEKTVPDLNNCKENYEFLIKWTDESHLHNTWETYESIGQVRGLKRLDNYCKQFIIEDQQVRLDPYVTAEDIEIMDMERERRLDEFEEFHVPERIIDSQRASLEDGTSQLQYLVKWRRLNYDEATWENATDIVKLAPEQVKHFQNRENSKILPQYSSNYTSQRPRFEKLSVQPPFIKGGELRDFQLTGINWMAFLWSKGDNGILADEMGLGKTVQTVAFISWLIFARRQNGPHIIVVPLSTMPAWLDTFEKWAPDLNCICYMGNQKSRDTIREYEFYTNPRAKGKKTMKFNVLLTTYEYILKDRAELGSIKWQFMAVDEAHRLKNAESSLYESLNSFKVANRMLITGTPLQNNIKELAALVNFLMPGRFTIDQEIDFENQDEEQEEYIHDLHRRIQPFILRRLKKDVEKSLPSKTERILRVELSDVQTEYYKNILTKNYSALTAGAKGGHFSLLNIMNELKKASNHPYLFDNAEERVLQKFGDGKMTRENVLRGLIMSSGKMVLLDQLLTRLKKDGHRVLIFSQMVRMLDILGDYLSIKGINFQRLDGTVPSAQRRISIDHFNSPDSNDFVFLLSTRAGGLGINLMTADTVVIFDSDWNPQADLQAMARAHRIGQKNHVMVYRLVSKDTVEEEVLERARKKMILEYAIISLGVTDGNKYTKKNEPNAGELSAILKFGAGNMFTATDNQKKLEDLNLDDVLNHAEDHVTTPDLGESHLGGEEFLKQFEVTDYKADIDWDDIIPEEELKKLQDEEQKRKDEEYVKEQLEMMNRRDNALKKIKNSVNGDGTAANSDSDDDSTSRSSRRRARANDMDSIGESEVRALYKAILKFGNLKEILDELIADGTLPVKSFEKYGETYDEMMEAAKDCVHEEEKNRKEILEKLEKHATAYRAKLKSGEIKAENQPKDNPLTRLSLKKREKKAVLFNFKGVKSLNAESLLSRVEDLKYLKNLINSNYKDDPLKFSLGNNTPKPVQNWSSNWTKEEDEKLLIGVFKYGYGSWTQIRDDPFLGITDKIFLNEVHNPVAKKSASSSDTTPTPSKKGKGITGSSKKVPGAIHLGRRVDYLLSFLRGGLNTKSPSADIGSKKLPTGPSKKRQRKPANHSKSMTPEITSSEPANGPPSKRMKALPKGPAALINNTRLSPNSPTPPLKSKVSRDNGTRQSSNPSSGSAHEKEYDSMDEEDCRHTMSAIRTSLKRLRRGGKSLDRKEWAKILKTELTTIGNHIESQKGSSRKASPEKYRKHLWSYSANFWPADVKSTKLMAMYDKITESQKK

Chain of Sialic acid-binding Ig-like lectin 9 (Homo sapiens) (Q9Y336 whole entry): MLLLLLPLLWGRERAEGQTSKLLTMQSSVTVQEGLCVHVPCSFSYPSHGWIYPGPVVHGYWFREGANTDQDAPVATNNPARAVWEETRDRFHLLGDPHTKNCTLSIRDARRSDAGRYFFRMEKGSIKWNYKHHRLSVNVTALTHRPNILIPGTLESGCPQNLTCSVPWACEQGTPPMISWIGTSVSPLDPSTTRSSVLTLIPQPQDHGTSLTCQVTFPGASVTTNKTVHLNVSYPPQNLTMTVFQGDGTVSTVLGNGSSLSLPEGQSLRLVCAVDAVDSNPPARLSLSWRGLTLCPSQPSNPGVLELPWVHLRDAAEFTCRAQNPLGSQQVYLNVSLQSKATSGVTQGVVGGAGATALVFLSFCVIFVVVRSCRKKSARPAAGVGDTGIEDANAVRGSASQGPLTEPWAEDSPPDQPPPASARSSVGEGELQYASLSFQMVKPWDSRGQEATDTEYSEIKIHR
Chain of Protein translocase subunit SecA (Escherichia coli (strain K12)) (P10408 whole entry): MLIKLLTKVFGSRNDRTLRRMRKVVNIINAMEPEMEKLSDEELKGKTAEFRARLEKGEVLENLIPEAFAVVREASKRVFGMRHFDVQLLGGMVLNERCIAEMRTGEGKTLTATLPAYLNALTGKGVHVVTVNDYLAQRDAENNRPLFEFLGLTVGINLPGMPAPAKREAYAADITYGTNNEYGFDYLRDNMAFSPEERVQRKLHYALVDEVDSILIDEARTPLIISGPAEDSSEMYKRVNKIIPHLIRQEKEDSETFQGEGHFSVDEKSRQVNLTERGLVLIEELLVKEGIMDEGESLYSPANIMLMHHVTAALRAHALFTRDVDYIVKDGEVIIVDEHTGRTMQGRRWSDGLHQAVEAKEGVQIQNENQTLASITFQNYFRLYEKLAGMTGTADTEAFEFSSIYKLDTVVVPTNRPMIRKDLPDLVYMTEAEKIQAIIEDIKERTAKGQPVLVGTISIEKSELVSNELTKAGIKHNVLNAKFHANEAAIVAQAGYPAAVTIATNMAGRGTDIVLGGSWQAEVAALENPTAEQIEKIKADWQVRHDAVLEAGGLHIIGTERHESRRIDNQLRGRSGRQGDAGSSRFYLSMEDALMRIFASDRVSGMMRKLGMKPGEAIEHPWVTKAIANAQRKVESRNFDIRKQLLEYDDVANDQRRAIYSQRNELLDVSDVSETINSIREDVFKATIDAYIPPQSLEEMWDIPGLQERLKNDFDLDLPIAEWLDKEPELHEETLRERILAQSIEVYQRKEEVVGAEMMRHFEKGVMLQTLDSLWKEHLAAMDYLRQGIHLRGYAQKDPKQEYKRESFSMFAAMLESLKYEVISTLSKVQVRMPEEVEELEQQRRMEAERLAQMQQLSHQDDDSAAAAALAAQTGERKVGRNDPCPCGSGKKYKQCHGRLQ

Row | SMILES | Percent Effect [1] [%] | Percent Effect [2] [%] | Percent Effect [3] [%] | Percent Effect [4] [%] | Percent Effect (Trypanosoma cruzi) [%] | Percent Effect [5] [%] | Percent Effect [6] [%] | Percent Effect (Homo sapiens) [%] | Percent Effect [7] [%] | Percent Effect [8] [%] | Percent Effect [9] [%]
1 | Cc1csc(N2CCCN(C(=O)C3(C#N)CCCCC3)CC2)n1 | -0.0182 | -2.63 | 4.54 | -2.41 | -0.188 | 0.766 | -3.34 | -13.6 | 0.49 | -2.44 | 10.4
2 | O=C(c1n[nH]c2ccccc12)N1CCCC1c1noc(C2CC2)n1 (stereo unspecified) | -4.36 | 7.59 | -0.141 | 0.249 | 8.4 | 5.32 | 1.39 | -4.43 | 4.43 | 13.9 | -5.81
3 | COc1ccccc1CCNC(=O)CN1CCCC1c1noc(C)n1 (stereo unspecified) | -1.65 | 2.63 | 3.18 | 11.8 | -1.69 | 1.53 | 12.9 | 5.32 | 4.41 | 17.1 | -5.97
4 | Cc1cccc(C2(CNC(=O)CCNS(C)(=O)=O)CCCC2)c1 | -6.74 | 15.2 | -3.25 | 11.3 | 4.44 | -11 | 6.31 | -4.41 | 5.42 | 8.86 | -5.61
5 | COc1cccc(CC2CN(C3CCN(C(C)=O)CC3)CCO2)c1 (stereo unspecified) | -1.38 | -7.79 | 2.17 | 2.19 | -1.87 | -2.76 | -0.499 | -4.71 | 2.15 | 3.7 | 1.6
6 | CCc1cc(N2CCCNCC2)n2nc(C)c(C)c2n1 | -1.91 | 8 | 2.19 | 2.6 | -3.41 | 3.65 | 16 | 12.2 | 1.64 | 11.1 | -6.23
7 | CCOCCn1c(=O)[nH]c2cc(C(=O)N(C)Cc3nc(C)cs3)ccc21 | -0.0499 | 8.11 | -5.57 | 8.59 | -2.9 | 0.476 | 21 | 1.41 | 5.82 | 17.1 | -3.61
8 | COc1cccn(CC(=O)N(C)Cc2ccoc2)c1=O | -7 | -5.48 | -5.18 | 30.6 | 1.59 | 0.399 | 2.48 | -11 | 2.08 | 3.7 | 1.52
9 | Cc1ccc(SCC(=O)NS(=O)(=O)c2ccc3c(c2)OCCO3)cc1 | -2.38 | -10.5 | 2.56 | -1.45 | 5.45 | -2.68 | 15 | 3.33 | -6.37 | -7.32 | -0.431
10 | O=C(CCn1cnnc1)N1CCCC(c2ncc[nH]2)C1 (stereo unspecified) | 1.63 | 5.48 | 11.6 | 0.524 | -6.27 | 2.27 | 8.52 | 6.13 | 3.23 | 12.5 | -7.06
11 | Cc1nc(C)n(C2CCCN(C(=O)c3sccc3C3CC3)C2)n1 (stereo unspecified) | -1.6 | 2.53 | -0.568 | -3.81 | -5 | 1.9 | 0.409 | 22.4 | -2.46 | -8.86 | -7.52
12 | CC1CN(C(=O)c2ccn(-c3cccc(Cl)c3)n2)CCO1 (stereo unspecified) | -7.39 | 20.8 | 0.341 | 6.09 | 7.87 | -2.13 | 17.4 | 16.3 | 8.74 | 24.4 | -10.1
13 | CCCc1n[nH]c(C2CN(CCCS(C)(=O)=O)CCO2)n1 (stereo unspecified) | -5.31 | 11.4 | 0.105 | -1.3 | 1.13 | 2.37 | 14.1 | 1.09 | 5.21 | 10.1 | -22.8
14 | O=C(c1cccs1)N1CCC(Cn2nc(-c3ccco3)ccc2=O)CC1 | 0.0559 | 6.76 | 15.8 | 0.867 | -6.92 | 3.02 | 26.8 | 13.6 | 10.8 | 14.3 | 1.29
15 | CC(O)CN1CCN(C(=O)c2cc3ccccc3c(=O)[nH]2)CC1 (stereo unspecified) | -0.781 | -5.26 | 5.31 | -2.11 | -3.41 | -10.7 | 13.1 | -6.84 | 0 | 2.6 | 12.2
16 | Cc1ncc(C)c(N2CCCC(CO)(Cc3cccc(Cl)c3)C2)n1 (stereo unspecified) | -3.59 | 13 | 3.66 | 15.9 | 5.61 | 9.65 | 13.1 | 34 | 7.53 | 13.6 | -6.49
